# Laboratory results: ChEMBL document CHEMBL3988442, “University of Dundee, Small-Polar-MMV Screening Library” (2021)
# For part of these data: Potency and affinity values are given separately.
# Assays:
# Parameters in all cases: scale not given: direction of the effect not stated beside the values
# [1] = molecular target: Protein translocase subunit SecA (Escherichia coli (strain K12)) (UniProt P10408); assay: Assay to Identify E. coli SecA ATPase Inhibitors; format: functional; conditions: 30 µM
# Chain of Protein translocase subunit SecA (Escherichia coli (strain K12)) (P10408 whole entry): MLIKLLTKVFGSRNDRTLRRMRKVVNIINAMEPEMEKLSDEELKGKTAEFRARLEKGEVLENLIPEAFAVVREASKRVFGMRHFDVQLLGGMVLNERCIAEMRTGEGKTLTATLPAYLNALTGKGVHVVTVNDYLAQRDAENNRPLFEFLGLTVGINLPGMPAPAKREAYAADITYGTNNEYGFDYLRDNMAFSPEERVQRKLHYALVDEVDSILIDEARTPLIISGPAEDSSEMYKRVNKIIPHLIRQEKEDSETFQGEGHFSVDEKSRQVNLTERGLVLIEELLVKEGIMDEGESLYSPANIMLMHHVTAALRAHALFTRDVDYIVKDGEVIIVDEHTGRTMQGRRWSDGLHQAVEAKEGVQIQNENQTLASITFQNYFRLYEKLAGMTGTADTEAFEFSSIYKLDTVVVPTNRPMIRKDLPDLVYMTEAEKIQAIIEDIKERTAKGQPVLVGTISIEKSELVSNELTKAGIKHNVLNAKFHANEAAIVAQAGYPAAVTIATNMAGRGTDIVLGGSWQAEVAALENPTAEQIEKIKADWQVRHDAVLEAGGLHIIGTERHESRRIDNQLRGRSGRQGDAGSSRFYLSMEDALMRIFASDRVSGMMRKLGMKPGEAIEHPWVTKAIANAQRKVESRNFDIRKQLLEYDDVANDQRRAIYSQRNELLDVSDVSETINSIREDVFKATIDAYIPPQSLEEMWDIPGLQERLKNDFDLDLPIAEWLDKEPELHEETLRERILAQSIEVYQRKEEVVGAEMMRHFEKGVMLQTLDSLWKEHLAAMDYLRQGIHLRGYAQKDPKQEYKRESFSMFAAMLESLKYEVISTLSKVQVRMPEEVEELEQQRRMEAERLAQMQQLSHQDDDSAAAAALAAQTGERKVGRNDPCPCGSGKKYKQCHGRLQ
# [2] = molecular target: T1, Ubiquitin-activating enzyme e1, putative (Leishmania donovani (strain BPK282A1)) (UniProt E9BSI1); assay: Leishmania donovani Ubiquitin Activating Enzyme (LdE1); format: functional; conditions: 30 µM
# T1 sequence (whole entry): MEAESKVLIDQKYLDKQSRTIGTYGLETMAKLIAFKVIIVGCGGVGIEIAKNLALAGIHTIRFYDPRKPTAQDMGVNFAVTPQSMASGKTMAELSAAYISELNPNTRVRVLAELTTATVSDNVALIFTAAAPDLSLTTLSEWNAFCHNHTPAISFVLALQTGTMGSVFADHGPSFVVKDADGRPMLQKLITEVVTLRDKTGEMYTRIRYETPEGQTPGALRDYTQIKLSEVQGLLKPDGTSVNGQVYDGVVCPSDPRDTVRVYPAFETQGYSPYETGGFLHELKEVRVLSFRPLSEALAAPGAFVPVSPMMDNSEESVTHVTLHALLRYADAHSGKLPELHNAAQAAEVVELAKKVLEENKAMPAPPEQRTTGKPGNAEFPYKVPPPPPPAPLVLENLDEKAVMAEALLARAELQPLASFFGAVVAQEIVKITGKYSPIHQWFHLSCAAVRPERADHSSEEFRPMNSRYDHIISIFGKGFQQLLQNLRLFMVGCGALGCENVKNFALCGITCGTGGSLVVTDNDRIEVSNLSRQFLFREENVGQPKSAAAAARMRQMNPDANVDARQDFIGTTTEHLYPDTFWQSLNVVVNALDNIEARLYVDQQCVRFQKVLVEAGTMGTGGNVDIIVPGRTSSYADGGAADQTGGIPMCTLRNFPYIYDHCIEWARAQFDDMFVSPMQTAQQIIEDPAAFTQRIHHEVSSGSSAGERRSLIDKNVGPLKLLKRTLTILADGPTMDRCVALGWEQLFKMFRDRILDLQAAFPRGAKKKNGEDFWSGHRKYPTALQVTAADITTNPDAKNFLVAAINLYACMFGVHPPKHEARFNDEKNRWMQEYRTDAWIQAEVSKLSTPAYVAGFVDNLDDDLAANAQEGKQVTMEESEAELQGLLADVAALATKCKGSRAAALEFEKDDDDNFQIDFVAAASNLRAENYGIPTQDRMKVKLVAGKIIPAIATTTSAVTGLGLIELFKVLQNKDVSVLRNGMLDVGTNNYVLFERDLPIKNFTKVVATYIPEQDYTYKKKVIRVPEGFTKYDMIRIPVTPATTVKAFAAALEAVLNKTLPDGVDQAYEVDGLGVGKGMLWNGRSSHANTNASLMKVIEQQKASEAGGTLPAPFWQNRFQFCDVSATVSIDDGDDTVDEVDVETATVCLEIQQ
# [3] = molecular target: AMP-activated protein kinase, AMPK (Homo sapiens) (UniProt P54646+O43741+P54619+Q9UGJ0+Q9Y478+Q13131+Q9UGI9); assay: AMP-dependent Kinase enzyme assay. An in vitro enzyme assay that detects ADP turnover that is directly proportional to AMPK activity. This uses naive AMPK that is activated during the assay with MK-8722; format: functional; conditions: 30 µM
# [4] = molecular target: Sialic acid-binding Ig-like lectin 9 (Homo sapiens) (UniProt Q9Y336); assay: Hs-Siglec9 ALPHAscreen SOP 20170721; conditions: 10 µM
# Chain of Sialic acid-binding Ig-like lectin 9 (Homo sapiens) (Q9Y336 whole entry): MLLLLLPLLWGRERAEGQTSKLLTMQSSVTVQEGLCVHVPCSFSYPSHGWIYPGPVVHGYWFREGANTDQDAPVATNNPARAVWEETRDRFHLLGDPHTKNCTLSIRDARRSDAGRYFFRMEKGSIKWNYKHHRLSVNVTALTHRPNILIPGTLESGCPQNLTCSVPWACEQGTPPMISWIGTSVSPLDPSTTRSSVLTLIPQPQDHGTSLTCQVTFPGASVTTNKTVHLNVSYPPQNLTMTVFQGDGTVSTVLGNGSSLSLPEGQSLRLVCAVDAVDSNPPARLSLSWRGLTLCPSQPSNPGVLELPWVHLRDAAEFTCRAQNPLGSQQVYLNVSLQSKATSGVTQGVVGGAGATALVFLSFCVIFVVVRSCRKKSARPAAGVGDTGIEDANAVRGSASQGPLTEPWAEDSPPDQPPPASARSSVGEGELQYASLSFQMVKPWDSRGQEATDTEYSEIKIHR
# [5] = system: Trypanosoma cruzi; assay: Trypanosoma cruzi phosphomannomutase and mannose-1-phosphate guanylyltransferase assay; format: functional; conditions: 10 µM
# [6] = molecular target: T2, Arginase-2, mitochondrial (Homo sapiens) (UniProt P78540); assay: in vitro enzyme assay to detect the production of urea directly proportional to the activity of Arginase II; format: functional; conditions: 33.3 µM; note: in the data most compounds retested in dose-response had high values
# T2 sequence (whole entry): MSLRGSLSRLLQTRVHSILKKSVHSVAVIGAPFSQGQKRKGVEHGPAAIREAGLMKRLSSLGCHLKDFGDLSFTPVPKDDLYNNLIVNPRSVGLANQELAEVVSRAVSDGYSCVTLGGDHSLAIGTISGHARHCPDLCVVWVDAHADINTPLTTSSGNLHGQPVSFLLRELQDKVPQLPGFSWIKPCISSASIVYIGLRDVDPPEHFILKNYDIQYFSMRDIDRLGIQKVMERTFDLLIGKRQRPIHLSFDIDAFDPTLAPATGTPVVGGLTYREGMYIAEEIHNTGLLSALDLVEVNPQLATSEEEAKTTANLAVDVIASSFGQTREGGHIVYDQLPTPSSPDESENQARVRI
# [7] = molecular target: T3, Proteasome subunit beta (Trypanosoma cruzi) (UniProt O96673); assay: Trypanosoma cruzi proteasome chymotrypsin-like activity (TcProtChymo) assay.; note: in the data most compounds retested in dose-response had high values; format: functional; conditions: 9.37 µM
# T3 sequence (whole entry): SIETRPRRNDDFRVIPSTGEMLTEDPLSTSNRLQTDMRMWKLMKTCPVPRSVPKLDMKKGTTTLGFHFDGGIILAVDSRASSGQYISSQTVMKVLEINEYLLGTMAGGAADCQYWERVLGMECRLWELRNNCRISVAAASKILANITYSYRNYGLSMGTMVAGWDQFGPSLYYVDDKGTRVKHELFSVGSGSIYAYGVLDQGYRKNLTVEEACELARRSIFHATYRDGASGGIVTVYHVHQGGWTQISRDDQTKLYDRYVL
# [8] = organism: Homo sapiens; assay: To identify inhibition of the IFN signalling (Jak-Stat) pathway via expression of an eGFP reporter gene under the control of an IFN-stimulated response element (ISRE) containing MxA promoter.; format: functional; conditions: 30 µM
# [9] = molecular target: T4, Tyrosyl-tRNA synthetase, putative (Trypanosoma cruzi (strain CL Brener)) (UniProt Q4DSP6); assay: Trypanosoma cruzi tyrosyl tRNA synthetase (TcYRS) _High Tyrosine SOP; format: functional; conditions: 30 µM; note: in the data most compounds retested in dose-response had high values
# T4 sequence (whole entry): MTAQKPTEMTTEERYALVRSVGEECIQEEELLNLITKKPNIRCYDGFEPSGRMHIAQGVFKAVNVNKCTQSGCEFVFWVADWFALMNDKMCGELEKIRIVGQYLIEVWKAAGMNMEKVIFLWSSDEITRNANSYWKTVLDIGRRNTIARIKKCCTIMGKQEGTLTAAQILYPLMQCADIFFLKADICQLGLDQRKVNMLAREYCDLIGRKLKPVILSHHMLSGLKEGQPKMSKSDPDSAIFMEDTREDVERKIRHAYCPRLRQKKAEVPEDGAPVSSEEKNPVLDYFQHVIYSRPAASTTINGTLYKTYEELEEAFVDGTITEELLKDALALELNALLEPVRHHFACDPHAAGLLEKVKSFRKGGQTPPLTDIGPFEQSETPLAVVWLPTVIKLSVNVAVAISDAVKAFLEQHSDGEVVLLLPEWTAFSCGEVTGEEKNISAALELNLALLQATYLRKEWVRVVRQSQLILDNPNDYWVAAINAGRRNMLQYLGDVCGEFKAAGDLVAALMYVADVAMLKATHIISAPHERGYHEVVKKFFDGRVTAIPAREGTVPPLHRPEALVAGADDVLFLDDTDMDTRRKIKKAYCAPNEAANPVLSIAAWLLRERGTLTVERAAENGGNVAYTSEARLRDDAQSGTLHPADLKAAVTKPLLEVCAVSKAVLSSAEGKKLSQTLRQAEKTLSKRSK
# [10] = molecular target: T4, Tyrosyl-tRNA synthetase, putative (Trypanosoma cruzi (strain CL Brener)); assay: Trypanosoma cruzi tyrosyl tRNA synthetase (TcYRS) SOP; format: functional; conditions: 30 µM
# [11] = molecular target: Chromo domain-containing protein 1 (Saccharomyces cerevisiae (strain ATCC 204508 / S288c) (Baker's yeast)) (UniProt P32657); assay: ScCHD-1 Enzyme Inhibition Assay; format: functional; conditions: 30 µM; note: in the data most compounds retested in dose-response had high values
# Chain of Chromo domain-containing protein 1 (Saccharomyces cerevisiae (strain ATCC 204508 / S288c) (Baker's yeast)) (P32657 whole entry, the tested form may be a part): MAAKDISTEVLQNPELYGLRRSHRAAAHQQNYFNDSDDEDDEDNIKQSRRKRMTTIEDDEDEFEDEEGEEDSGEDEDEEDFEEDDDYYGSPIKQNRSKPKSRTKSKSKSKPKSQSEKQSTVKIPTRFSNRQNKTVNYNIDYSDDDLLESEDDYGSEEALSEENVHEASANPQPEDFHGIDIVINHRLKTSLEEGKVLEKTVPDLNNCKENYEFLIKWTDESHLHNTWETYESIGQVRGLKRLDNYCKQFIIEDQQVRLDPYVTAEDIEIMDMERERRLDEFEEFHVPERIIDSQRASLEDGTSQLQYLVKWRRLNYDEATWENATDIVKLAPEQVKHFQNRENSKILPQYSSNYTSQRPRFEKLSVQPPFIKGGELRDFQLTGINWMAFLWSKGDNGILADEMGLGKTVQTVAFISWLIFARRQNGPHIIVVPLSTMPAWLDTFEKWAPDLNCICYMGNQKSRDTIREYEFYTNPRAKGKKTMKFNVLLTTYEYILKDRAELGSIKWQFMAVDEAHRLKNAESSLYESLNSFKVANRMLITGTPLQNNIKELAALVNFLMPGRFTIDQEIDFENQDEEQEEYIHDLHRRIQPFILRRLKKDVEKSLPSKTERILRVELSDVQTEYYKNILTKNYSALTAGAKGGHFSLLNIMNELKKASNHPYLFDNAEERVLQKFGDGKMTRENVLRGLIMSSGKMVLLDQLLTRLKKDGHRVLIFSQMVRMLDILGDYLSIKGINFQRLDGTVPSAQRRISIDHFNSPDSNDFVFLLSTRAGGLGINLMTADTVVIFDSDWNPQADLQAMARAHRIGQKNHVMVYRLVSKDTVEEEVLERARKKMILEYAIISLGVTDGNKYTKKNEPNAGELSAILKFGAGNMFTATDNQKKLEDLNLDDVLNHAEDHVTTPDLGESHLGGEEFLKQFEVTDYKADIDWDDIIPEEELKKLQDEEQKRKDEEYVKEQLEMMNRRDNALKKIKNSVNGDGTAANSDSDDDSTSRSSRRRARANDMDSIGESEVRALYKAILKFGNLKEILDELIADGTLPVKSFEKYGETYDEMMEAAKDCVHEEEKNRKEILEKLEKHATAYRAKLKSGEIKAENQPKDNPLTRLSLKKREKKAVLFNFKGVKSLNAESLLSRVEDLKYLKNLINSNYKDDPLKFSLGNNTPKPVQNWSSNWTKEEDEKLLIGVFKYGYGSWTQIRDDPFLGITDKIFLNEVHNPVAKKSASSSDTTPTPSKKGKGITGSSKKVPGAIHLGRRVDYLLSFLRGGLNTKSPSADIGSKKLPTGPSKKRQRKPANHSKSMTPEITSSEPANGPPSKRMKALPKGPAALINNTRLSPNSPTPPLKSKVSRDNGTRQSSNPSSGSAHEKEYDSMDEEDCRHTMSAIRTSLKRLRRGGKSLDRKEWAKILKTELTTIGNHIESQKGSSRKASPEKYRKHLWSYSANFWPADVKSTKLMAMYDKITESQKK
smiles,measurement,setting,value
O=C(NCC(F)F)N1CCC(n2ccc(C(F)(F)F)n2)CC1,Percent Effect,[1],-2.09%
same,Percent Effect,[2],5.48%
same,Percent Effect,[3],-1.59%
same,Percent Effect,[4],3.79%
same,Percent Effect,[5],5.09%
same,Percent Effect,[6],8.64%
same,Percent Effect,[7],10.3%
same,Percent Effect,[8],0.988%
same,Percent Effect,[9],2.15%
same,Percent Effect,[10],7.5%
same,Percent Effect,[11],-4.48%
Cc1nn(C)c(N(C)C)c1CNCC(O)COc1ccc(F)cc1 (stereo unspecified),Percent Effect,[1],-3.9%
same,Percent Effect,[2],2.74%
same,Percent Effect,[3],-7.44%
same,Percent Effect,[4],-8.06%
same,Percent Effect,[5],-1.57%
same,Percent Effect,[6],0.909%
same,Percent Effect,[7],12.2%
same,Percent Effect,[8],-14.5%
same,Percent Effect,[9],4.3%
same,Percent Effect,[10],12.5%
same,Percent Effect,[11],-3.3%
O=C(c1cccnc1)N1C[C@@H]2CC[C@H](C1)N(Cc1cccc(Cl)c1F)C2,Percent Effect,[1],-2.44%
same,Percent Effect,[2],8.22%
same,Percent Effect,[3],11.4%
same,Percent Effect,[4],4.43%
same,Percent Effect,[5],-0.588%
same,Percent Effect,[6],5%
same,Percent Effect,[7],10.8%
same,Percent Effect,[8],8.1%
same,Percent Effect,[9],9.68%
same,Percent Effect,[10],22.5%
same,Percent Effect,[11],-3.1%
Cc1ccc(N2CCCC(NCC(=O)NC3CCOCC3)C2)nn1 (stereo unspecified),Percent Effect,[1],-5.04%
same,Percent Effect,[2],-3.8%
same,Percent Effect,[3],-5.1%
same,Percent Effect,[4],4.11%
same,Percent Effect,[5],-1.13%
same,Percent Effect,[6],4.95%
same,Percent Effect,[7],3.94%
same,Percent Effect,[8],-13.5%
same,Percent Effect,[9],0%
same,Percent Effect,[10],5.06%
same,Percent Effect,[11],-2.4%
COCC(=O)N1CCC(c2nc3ccc(N4CCCC4)cn3n2)CC1,Percent Effect,[1],-3.58%
same,Percent Effect,[2],5.48%
same,Percent Effect,[3],-210%
same,Percent Effect,[4],5.8%
same,Percent Effect,[5],-4.96%
same,Percent Effect,[6],1.2%
same,Percent Effect,[7],10%
same,Percent Effect,[8],-9.84%
same,Percent Effect,[9],7.29%
same,Percent Effect,[10],11.1%
same,Percent Effect,[11],-3.02%
Cc1nc(C2CCCN(C(=O)c3sccc3C3CC3)C2)no1 (stereo unspecified),Percent Effect,[1],-1.32%
same,Percent Effect,[2],-1.39%
same,Percent Effect,[3],-29%
same,Percent Effect,[4],-2.96%
same,Percent Effect,[5],-0.486%
same,Percent Effect,[6],-0.442%
same,Percent Effect,[7],11.9%
same,Percent Effect,[8],5.93%
same,Percent Effect,[9],0%
same,Percent Effect,[10],0%
same,Percent Effect,[11],-0.247%
